Inconclusive results are not listed. Active and inactive are the calls of the source. Unless noted, calls follow the shape of the dose curve; as a rule, active = well fitted cell-killing curve with a large enough effect; inconclusive = small, poorly fitted or top-dose-only effect; inactive = flat fitted curve, though single readings scatter.
Legend:
[1] = Cell Viability - LYMP2-025 (AID 976);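 also: series mostly up to about 92 µM; plate controls were DMSO only for no effect and tetraoctylammonium bromide control for full effect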
Procedure, shortened: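 Acute cytotoxicity is scored as a concentration-dependent fall in intracellular ATP, measured by luciferase luminescence, in human lymphoblastoid LYMP2-025 cells exposed to compound for 24 hours at 37 C. AC50 values come from standard Hill fits.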

[2] = Cell Viability - LYMP2-002 (AID 977);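 also: series mostly up to about 92 µM; compound exposure lasted 24 h at 37 °C; plate controls were DMSO only for no effect and 92 µM tetraoctylammonium bromide for full effect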
Procedure, shortened: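 In this qHTS viability screen, 2500 human lymphoblastoid cells per well receive compound for 24 hr at 37 C, and luciferase-based ATP luminescence gives the viability signal. Tetraoctylammonium bromide serves as positive control.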

[3] = Cell Viability - LYMP2-006 (AID 978); also: series mostly up to about 92 µM; % is scaled to controls: 0 for no effect and ±100 for the full control effect; nearly all actives have a fitted effect of over 60% in size
Procedure, shortened: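 In this cytotoxicity screen, the human lymphoblastoid line grew in complete medium with test compounds for 24 hr at 37 C. Cellular ATP served as the viability signal.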

[4] = Cell Viability - LYMP2-007 (AID 979);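 also: cells exposed to compound for 24 h before reading; 0% = DMSO only and the negative end = 92 µM tetraoctylammonium bromide; nearly all actives have a fitted effect of over 60% in size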
Procedure, shortened: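 Cells are seeded at 2500 per well and rested 5 hr. Compounds are then added over a concentration series for 24 hr at 37 C. CellTiter-Glo is added for 30 min at room temperature before luminescence reading.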

[5] = Cell Viability - LYMP2-008 (AID 980); also: % is scaled to controls: 0 for no effect and ±100 for the full control effect; nearly all actives have a fitted effect of over 60% in size
Procedure, shortened: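 Cells seeded at 2500/well and rested 5 hr at 37 C; compounds added over a concentration range and incubated 24 hr at 37 C; CellTiter-Glo added, 30 min at room temperature; luminescence read and AC50 fitted with Hill model.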

[6] = Cell Viability - LYMP2-012 (AID 982);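 also: cellular ATP by luciferase luminescence where a drop means cytotoxicity; cells exposed to compound for one day before reading; 0% = DMSO only and full loss = 92 µM tetraoctylammonium bromide; nearly all actives have a fitted effect of over 55% in size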
[7] = Cell Viability - LYMP2-014 (AID 983);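 also: series mostly up to about 92 µM; plate controls were DMSO only for no effect and 92 µM tetraoctylammonium bromide for full effect; nearly all actives have a fitted effect of over 50% in size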
Procedure, shortened: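 Cells are plated at 2500/well and left 5 hr at 37 C. Compounds are added across a concentration range and incubated 24 hr at 37 C in complete medium. CellTiter-Glo is added, and luminescence is read after 30 min at room temperature.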

[8] = Cell Viability - LYMP2-016 (AID 984); also: % is scaled to controls: 0 for no effect and ±100 for the full control effect; nearly all actives have a fitted effect of over 55% in size
Procedure, shortened: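 Concentration-dependent ATP depletion measured in LYMP2-016 lymphoblastoid cells, 24 h, 37 C; luciferase-based luminescent detection; Hill-equation AC50.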

[9] = Cell Viability - LYMP2-018 (AID 985);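 also: compound exposure lasted 24 hr at 37 °C; plate controls were DMSO only for no effect and tetraoctylammonium bromide at 92 µM for full effect; nearly all actives have a fitted effect of over 50% in size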
Procedure, shortened: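 Seed 2500 lymphoblastoid cells per well, incubate 5 hr at 37 C, add compound and incubate 24 hr at 37 C, add CellTiter-Glo, wait 30 min at room temperature, then read luminescence.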

[10] = Cell Viability - LYMP2-020 (AID 986);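 also: series mostly up to about 92 µM; plate controls were DMSO only for no effect and tetraoctylammonium bromide at 92 µM for full effect; nearly all actives have a fitted effect of over 55% in size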
Procedure, shortened: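 Seed 2500 cells per well and incubate 5 hr at 37 C. Add compounds at a concentration series and incubate 24 hr at 37 C. Add CellTiter-Glo, wait 30 min at RT, read luminescence, and fit a Hill curve for AC50.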

[11] = Cell Viability - LYMP2-024 (AID 988);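 also: plate controls were DMSO only for no effect and 92 µM tetraoctylammonium bromide for full effect; nearly all actives have a fitted effect of over 60% in size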
Procedure, shortened: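 qHTS cytotoxicity, human lymphoblastoid line, complete medium; 24 h cpd treatment, 37 C; CellTiter-Glo ATP luminescence readout; tetraoctylammonium bromide positive control; AC50 via Hill fit.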

[12] = Cell Viability - LYMP2-026 (AID 989); also: % is scaled to controls: 0 for no effect and ±100 for the full control effect; nearly all actives have a fitted effect of over 50% in size
Procedure, shortened: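 Cells are seeded at 2500 per well and held 5 hr at 37 C. Compounds are added in concentration series for 24 hr, then CellTiter-Glo reagent is applied and luminescence read.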

[13] = Cell Viability - LYMP1-002 - Assay at 24 hr (AID 993); also: % is scaled to controls: 0 for no effect and ±100 for the full control effect
Procedure, shortened: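 Acute toxicity is measured as concentration-dependent loss of cellular ATP in a human lymphoblastoid line (Coriell LYMP1-002) after 24 h treatment in complete medium. ATP is quantified by luciferase luminescence and AC50 derived by Hill modelling.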

[14] = qHTS Assay for Identification of Small Molecule Inducers of Hypoxia Response (AID 2120; active = well fitted curve in the direction sought with a large enough effect in the signal ratio, with a control signal flat, not every such curve was filed as active; the % refers to the signal ratio; also: 0% is about no effect)
Procedure, shortened: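 Cell-based qHTS for reporter induction: hypoxia response element controlled beta-lactamase in ME-180 cells. Compounds incubated 17 h at 37 degrees C; activity from blue/green (460/530 nm) ratio, inducers ranked by AC50.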

[15] = biological target: Androgen receptor (Homo sapiens) (UniProt P10275); test: qHTS assay for small molecule agonists of androgen receptor signaling (AID 588515; active = well fitted curve in the direction sought with a large enough effect in the signal ratio, with a control signal flat; the % refers to the signal ratio; also: % is scaled to controls: 0 for no effect and ±100 for the full control effect); conditions: AR-UAS-bla HEK293, beta-lactamase ratio, agonist 16 h; hits give high values
Procedure, shortened: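 Stimulation of an AR-responsive β-lactamase reporter in GripTite HEK293 cells was measured after 16 h compound exposure at 37 °C, via CCF4 fluorescence after 2 h RT. EC50 from Hill fits, normalized to R1881 at 30 nM.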

[16] = Cell Viability - LYMP1-002 - Assay at 40 hr (AID 994)
Procedure, shortened: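 Cells are plated at 2500 per well and rested 5 hr at 37 C. Compounds are added and incubated 40 hr at 37 C. CellTiter-Glo reagent is added for 30 min at room temperature before luminescence is read.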

[17] = biological target: Estrogen receptor (Homo sapiens) (UniProt P03372); test: qHTS assay for small molecule agonists of estrogen receptor alpha signaling (AID 588514; calls by dose curve;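 also: 0% = vehicle only and 100% = reference agonist; nearly all actives have a fitted effect of over 70% in size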)
Procedure, shortened: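 Efficacy is expressed against 20 nM 17-beta-estradiol (100%) and DMSO basal (0%); EC50 from Hill equation. Assay: beta-lactamase reporter in ER-alpha-UAS-bla HEK 293 cells, 18 h compound incubation, CCF4 detection.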

[18] = Cell Viability - LYMP2-010 (AID 981); also: % is scaled to controls: 0 for no effect and ±100 for the full control effect; nearly all actives have a fitted effect of over 55% in size
Procedure, shortened: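 Steps: seed 2500 LYMP2-010 cells per well; incubate 5 hr at 37 C; add compound; incubate 24 hr at 37 C; add CellTiter-Glo, wait 30 min at room temperature; read luminescence. Concentration-response fitted to Hill equation for AC50.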

[19] = Cell Viability - LYMP2-022 (AID 987)
Procedure, shortened: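 Cells were seeded at 2500 per well, rested 5 hr at 37 C, and treated with titrated compounds for 24 hr at 37 C. Cellular ATP was then quantified by luciferase luminescence, and AC50 values were derived from Hill-modelled concentration-response curves.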

Sequence of Androgen receptor (Homo sapiens) (P10275 whole entry, looked up): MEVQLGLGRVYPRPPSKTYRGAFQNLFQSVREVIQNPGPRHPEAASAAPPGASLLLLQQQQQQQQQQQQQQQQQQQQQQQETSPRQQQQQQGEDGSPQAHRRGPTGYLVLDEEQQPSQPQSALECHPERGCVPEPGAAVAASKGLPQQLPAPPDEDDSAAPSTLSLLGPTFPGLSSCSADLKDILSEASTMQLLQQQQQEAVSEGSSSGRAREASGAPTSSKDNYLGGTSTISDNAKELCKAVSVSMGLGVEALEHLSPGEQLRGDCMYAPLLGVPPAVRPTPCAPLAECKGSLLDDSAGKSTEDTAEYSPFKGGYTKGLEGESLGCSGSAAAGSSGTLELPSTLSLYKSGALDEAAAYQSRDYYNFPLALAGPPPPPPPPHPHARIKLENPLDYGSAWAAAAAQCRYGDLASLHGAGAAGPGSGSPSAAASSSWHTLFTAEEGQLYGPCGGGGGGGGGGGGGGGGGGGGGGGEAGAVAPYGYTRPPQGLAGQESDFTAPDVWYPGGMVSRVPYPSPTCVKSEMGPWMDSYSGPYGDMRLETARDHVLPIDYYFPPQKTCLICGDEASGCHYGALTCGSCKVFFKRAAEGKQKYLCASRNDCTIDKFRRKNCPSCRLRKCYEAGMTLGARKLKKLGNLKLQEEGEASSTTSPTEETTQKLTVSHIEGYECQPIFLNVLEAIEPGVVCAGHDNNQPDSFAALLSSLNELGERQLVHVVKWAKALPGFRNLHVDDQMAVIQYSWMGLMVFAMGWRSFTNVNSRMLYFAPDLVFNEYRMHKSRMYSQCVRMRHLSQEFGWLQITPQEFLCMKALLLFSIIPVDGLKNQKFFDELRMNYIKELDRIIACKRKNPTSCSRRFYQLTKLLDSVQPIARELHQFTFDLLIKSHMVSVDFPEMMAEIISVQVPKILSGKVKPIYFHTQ
Sequence of Estrogen receptor (Homo sapiens) (P03372 whole entry, looked up): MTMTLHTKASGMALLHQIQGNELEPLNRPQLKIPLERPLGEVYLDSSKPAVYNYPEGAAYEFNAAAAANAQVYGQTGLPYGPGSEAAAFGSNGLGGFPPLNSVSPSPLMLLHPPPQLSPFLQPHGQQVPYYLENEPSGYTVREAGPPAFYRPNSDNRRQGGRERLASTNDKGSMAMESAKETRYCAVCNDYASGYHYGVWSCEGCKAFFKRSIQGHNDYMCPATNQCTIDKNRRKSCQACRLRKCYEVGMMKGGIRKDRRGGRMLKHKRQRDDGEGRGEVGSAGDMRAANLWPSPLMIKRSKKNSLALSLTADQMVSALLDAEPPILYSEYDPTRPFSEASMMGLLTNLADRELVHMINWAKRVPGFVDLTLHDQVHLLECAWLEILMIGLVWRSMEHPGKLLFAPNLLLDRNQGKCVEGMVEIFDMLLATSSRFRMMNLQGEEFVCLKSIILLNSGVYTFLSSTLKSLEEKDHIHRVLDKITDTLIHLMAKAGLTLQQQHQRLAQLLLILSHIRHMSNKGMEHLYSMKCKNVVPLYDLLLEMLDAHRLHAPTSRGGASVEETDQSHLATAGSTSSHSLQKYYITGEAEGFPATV

CC/C=C1/OC(=O)c2ccccc21
inactive: Potency [1] | Potency [2] | Potency [3] | Potency [4] | Potency [5] | Potency [6] | Potency [7] | Potency [8] | Potency [9] | Potency [10] | Potency [11] | outcome [12] | Potency [13] | outcome [14] | activation [15] 15.6%

C[C@@H]1CC2(OC[C@]3(C)O[C@H]23)O[C@H]2C[C@@]3(C)[C@@H]4CC[C@H]5C(C)(C)C(O[C@@H]6OC[C@@H](O)[C@H](O)[C@H]6O)CC[C@@]56C[C@@]46CC[C@]3(C)[C@@H]12 (some centres not stated)
inactive: Potency [2] | Potency [3] | Potency [4] | Potency [5] | Potency [6] | Potency [7] | Potency [8] | Potency [9] | outcome [12] | Potency [13] | Potency [16] | outcome [14] | Potency [17]

O=C(Cl)c1c(Cl)cccc1Cl
inactive: Potency [1] | Potency [2] | Potency [3] | Potency [4] | Potency [5] | Potency [18] | Potency [6] | Potency [7] | Potency [8] | Potency [9] | Potency [10] | Potency [19] | Potency [11] | outcome [12] | Potency [13] | outcome [14] | Potency [17]

Cc1c(N)cccc1[N+](=O)[O-]
inactive: Potency [1] | Potency [2] | Potency [3] | Potency [4] | Potency [5] | Potency [18] | Potency [6] | Potency [7] | Potency [8] | Potency [9] | Potency [10] | Potency [19] | Potency [11] | outcome [12] | Potency [13] | Potency [16] | outcome [14] | Potency [17]

CO[Si](CCCNCCC[Si](OC)(OC)OC)(OC)OC
inactive: Potency [1] | Potency [2] | Potency [3] | Potency [4] | Potency [5] | Potency [18] | Potency [6] | Potency [7] | Potency [9] | Potency [10] | Potency [19] | Potency [11] | outcome [12] | Potency [13] | outcome [14] | Potency [17]

CC(C)C(C)C
inactive: Potency [1] | Potency [2] | Potency [3] | Potency [4] | Potency [5] | Potency [18] | Potency [6] | Potency [7] | Potency [8] | Potency [9] | Potency [10] | Potency [19] | Potency [11] | outcome [12] | Potency [13] | Potency [16] | outcome [14]

CC1(N)CCC(C(C)(C)N)CC1 (configuration not stated)
inactive: Potency [1] | Potency [2] | Potency [3] | Potency [4] | Potency [5] | Potency [18] | Potency [6] | Potency [7] | Potency [8] | Potency [9] | Potency [10] | Potency [19] | Potency [11] | outcome [12] | Potency [13] | outcome [14]

CCNc1ccccc1
inactive: Potency [1] | Potency [2] | Potency [4] | Potency [5] | Potency [18] | Potency [6] | Potency [7] | Potency [8] | Potency [9] | Potency [10] | Potency [19] | outcome [12] | Potency [13] | Potency [16] | outcome [14] | activation [15] 1.96%

CC(=O)c1ccc([N+](=O)[O-])cc1
inactive: Potency [1] | Potency [2] | Potency [3] | Potency [4] | Potency [5] | Potency [18] | Potency [6] | Potency [7] | Potency [8] | Potency [9] | Potency [10] | Potency [19] | Potency [11] | outcome [12] | Potency [13] | Potency [16] | outcome [14]

Nc1c(Cl)cc(Cl)cc1Cl
inactive: Potency [1] | Potency [2] | Potency [3] | Potency [4] | Potency [5] | Potency [18] | Potency [6] | Potency [7] | Potency [8] | Potency [9] | Potency [10] | Potency [19] | Potency [11] | Potency [13] | outcome [14]

CC=O
inactive: Potency [1] | Potency [2] | Potency [3] | Potency [4] | Potency [5] | Potency [18] | Potency [6] | Potency [7] | Potency [8] | Potency [9] | Potency [10] | Potency [19] | Potency [11] | outcome [12] | Potency [13] | Potency [16] | outcome [14]

CN(C)c1cccc(O)c1
inactive: Potency [1] | Potency [2] | Potency [3] | Potency [4] | Potency [5] | Potency [18] | Potency [6] | Potency [7] | Potency [8] | Potency [9] | Potency [10] | Potency [19] | Potency [11] | outcome [12] | Potency [13] | Potency [16] | outcome [14]

O=C(O)c1c(Cl)cccc1Cl
inactive: Potency [1] | Potency [2] | Potency [3] | Potency [4] | Potency [5] | Potency [18] | Potency [6] | Potency [7] | Potency [8] | Potency [9] | Potency [10] | Potency [19] | Potency [11] | outcome [12] | Potency [13] | Potency [16] | outcome [14]

CCCCOCCOCCSC#N
inactive: Potency [1] | Potency [2] | Potency [3] | Potency [4] | Potency [5] | Potency [18] | Potency [6] | Potency [7] | Potency [8] | Potency [9] | Potency [10] | Potency [19] | Potency [11] | outcome [12] | Potency [13] | Potency [16] | outcome [14]

Cc1cccc(Br)c1
inactive: Potency [1] | Potency [2] | Potency [3] | Potency [4] | Potency [5] | Potency [18] | Potency [6] | Potency [7] | Potency [8] | Potency [9] | Potency [10] | Potency [19] | Potency [11] | outcome [12] | Potency [13] | outcome [14]

Clc1ccccn1
inactive: Potency [1] | Potency [2] | Potency [3] | Potency [4] | Potency [5] | Potency [18] | Potency [6] | Potency [7] | Potency [8] | Potency [9] | Potency [10] | Potency [19] | Potency [11] | outcome [12] | Potency [13] | Potency [16] | outcome [14]

O=Cc1ccc(Cl)cc1
inactive: Potency [1] | Potency [2] | Potency [3] | Potency [4] | Potency [5] | Potency [6] | Potency [9] | Potency [10] | Potency [19] | Potency [11] | outcome [12] | Potency [13] | Potency [16] | outcome [14] | activation [15] -1.22%

O=[N+]([O-])c1cc(C(F)(F)F)ccc1Cl
inactive: Potency [2] | Potency [3] | Potency [4] | Potency [5] | Potency [18] | Potency [6] | Potency [7] | Potency [8] | Potency [9] | Potency [10] | Potency [19] | Potency [11] | Potency [13] | Potency [16] | outcome [14] | activation [15] 13.2%

Reference: PubChem BioAssay (NCATS)
